# FECH inh: inhibitors of human ferrochelatase; AID 1671448; calls only at 10 µM (by protocol); purified FECH, Ni-mesoporphyrin absorbance 550 nm; 3.3% of 20,000 active;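 active means enzyme reaction rate more than 3 SD below the solvent-only control wells on the same plate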;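 further: lower slope than DMSO wells means FECH inhibition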
# Target sequence (P22830 whole entry, looked up): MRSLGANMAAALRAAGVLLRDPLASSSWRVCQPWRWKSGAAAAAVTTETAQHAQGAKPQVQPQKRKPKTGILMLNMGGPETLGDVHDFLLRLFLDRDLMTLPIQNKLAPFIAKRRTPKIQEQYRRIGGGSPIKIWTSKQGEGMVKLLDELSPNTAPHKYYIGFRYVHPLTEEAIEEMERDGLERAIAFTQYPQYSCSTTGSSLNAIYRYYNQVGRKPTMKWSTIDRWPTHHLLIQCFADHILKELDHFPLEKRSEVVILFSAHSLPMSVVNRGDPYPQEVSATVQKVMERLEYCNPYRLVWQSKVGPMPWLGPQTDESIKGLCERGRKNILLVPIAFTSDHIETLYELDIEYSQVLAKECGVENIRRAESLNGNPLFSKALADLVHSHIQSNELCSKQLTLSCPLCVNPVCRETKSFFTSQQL
# Active calls of the source: *; i = inactive; + = active, no number. The full list was thinned out, with hits kept by preference.
SMILES,FECH inh
Cc1ccc(NCc2nc3nc(C(C)C)cc(=O)n3[nH]2)cc1Cl,+
CCC1=C(c2ccc(OC)cc2)S(=O)(=O)N(CC(=O)Nc2c(C)cccc2CC)C1=O,i
O=C(CCN1CCN(CCc2ccncc2)CC1)NC1CCCCCC1,i
CCCc1nc2nc[nH]n2c(=O)c1NC(=O)NCc1cccc(OC)c1,i
CN(C)Cc1csc(-c2nccn2CCc2cccnc2)c1,i
Cc1cc(C)n2nc(CN(C(=O)c3ccc(F)cc3)c3ccccc3)nc2n1,i
Cc1cc(C)cc(Nc2nc(NCC3CCCO3)nc3c2cnn3-c2ccccc2)c1 (configuration not stated),i
Cc1ccc(NC(=O)CN2C(=O)CCc3cc(S(=O)(=O)N4CCCC4)ccc32)nc1,i
Cn1c(=O)n(CCOc2ccc(F)cc2)c(=O)c2cnc(-c3ccc(Cl)cc3)nc21,i
Cc1ccc(NS(=O)(=O)c2cc(N3C(=O)CCS3(=O)=O)ccc2C)cc1,i
CCCc1c(C)nc2ncnn2c1Sc1ccccc1NC(=O)c1ccc(C)cc1,i
Cc1ccc(-c2nc3cccnc3n2CCNS(=O)(=O)Cc2ccccc2)cc1,+
O=C(Cc1ccc(F)cc1)NCC1=CCCN(Cc2cnc[nH]2)C1,i
COc1ccc(N2C(=O)CCS2(=O)=O)cc1S(=O)(=O)Nc1ccccc1C(C)(C)C,i
Cc1ccccc1NCc1cc(=O)n2[nH]c(NCc3ccccc3Cl)nc2n1,+
COc1cccc(Nc2nc(N(C)C)nc3c2cnn3-c2ccccc2)c1,i
CC(C)(C)CNC(=O)c1nc[nH]c1C(=O)NCc1ccccc1,i
O=C1CC(=O)Nc2cc(S(=O)(=O)Nc3ccccc3)ccc2N1,i
Cc1cc(Sc2ccccc2NC(=O)c2cccs2)n2nc(-c3ccccc3)nc2n1,i
CC(C)c1csc(C(=O)N2CCn3cncc3C2)n1,i
CCCc1c(C)nc2ncnn2c1Sc1ccc(NC(=O)c2cccc(Cl)c2)cc1,+
CCc1c(C)nc2ncnn2c1Sc1ccc(NC(=O)c2ccccc2OC)cc1,+
CCCCc1nc(Cl)c(CN2CCC(C3(C)NC(=O)NC3=O)CC2)[nH]1 (configuration not stated),i
CCc1c(C)nc2ncnn2c1Sc1ccc(NC(=O)NCCc2ccccc2)cc1,+
CCCNC(=O)c1nc[nH]c1C(=O)NCc1ccccc1,i
SMILES,FECH inh
COc1cccc(C(=O)Nc2cccc(OCc3cc(=O)n4cc(Cl)ccc4n3)c2)c1,i
COc1cc(Cl)cc2c1OC=CC(C(=O)Nc1ccc(S(N)(=O)=O)cc1)=C2,+
CCOc1ccc(OCC(=O)Nc2cc(C)nn2-c2ncnc3c2cnn3-c2ccc(F)cc2)cc1,i
Cc1ccc(N2C(=O)N(CC(=O)NC3CCCCC3)c3ccccc3S2(=O)=O)c(C)c1,i
CCc1c(C)nc2ncnn2c1Sc1ccc(NC(=O)Nc2ccccc2Br)cc1,i
NS(=O)(=O)c1ccc(CCNC(=O)C2CCN(c3nc4ccccc4n3Cc3cccc(F)c3)CC2)cc1,i
O=C(NCc1ccccn1)c1nc[nH]c1C(=O)NCc1cccnc1,+
CCCc1c(C)nc2ncnn2c1Sc1ccc(NC(=O)c2ccco2)cc1,i
COc1ccc2nc(CNC3CCC(=O)N(Cc4ccccc4)CC3)[nH]c2c1 (configuration not stated),i
Cc1ccc(CNc2c(-c3ccc4c(c3)CCCC4)c(=O)c2=O)cc1,i
Cc1cc2n(n1)CCC(=O)N2Cc1ccc(C(=O)Nc2ccc3c(c2)OCCO3)cc1,i
COC(C)(C)CC(C)NCc1nc(-c2ccccc2C)no1 (configuration not stated),i
O=C1CN(Cc2ccccc2Cl)S(=O)(=O)c2ccccc2N1Cc1ccc(Cl)cc1,i
Cc1nccn1-c1ccccc1CNC(=O)c1cccc2ccnn12,i
NS(=O)(=O)c1ccc(CCNC(=O)CCn2cnc3c([nH]c4ccc(F)cc43)c2=O)cc1,i
CCOc1ccc(-n2c(CN3CCNCC3)nc3cccnc32)cc1,i
COc1ccccc1CNc1nc2nc(CNc3ccccc3OC)cc(=O)n2[nH]1,i
Cc1cc2n(n1)CCC(=O)N2Cc1ccc(C(=O)Nc2ccc(F)cc2Cl)cc1,i
CNC(=O)c1ccc(Cn2c(=O)c3cc(OC)c(OC)cc3n(CC(=O)NCCCOC)c2=O)cc1,+
CCc1noc(CN(CC)C(=O)c2ccccc2N2CCCC2)n1,i
O=C(COc1ccccc1)Nc1cccc(OCc2cc(=O)n3cc(Cl)ccc3n2)c1,i
CCN1CCN(c2nc(Nc3ccc(Cl)cc3)c3cnn(-c4ccccc4)c3n2)CC1,i
Cc1ccc(C)c(OCc2cc(C(=O)NCc3nnc4n3CCC4)no2)c1,+
CCCc1cc(Sc2ccc(NC(=O)Nc3ccc(OCC)cc3)cc2)n2ncnc2n1,i
C=CCc1ccccc1OCCN(C)C(=O)c1ccc2[nH]c(=O)c(=O)[nH]c2c1,i
SMILES,FECH inh
Cc1cc(Nc2ccc(OC(=O)C3CC3)cc2)n2nc(-c3cccnc3)nc2n1,i
CN(Cc1ccccc1)Cc1cc(C(=O)NC2CC(=O)Nc3ccccc32)no1 (configuration not stated),i
OCCCNc1nc(Nc2cccc(Cl)c2)c2cnn(-c3ccccc3)c2n1,i
Cc1ccc(N(Cc2nc3nc(C)cc(C)n3n2)S(=O)(=O)c2ccccc2)cc1,+
CCCCNC(=O)CC1CCN(S(=O)(=O)c2ccccc2)CC1,i
Cc1cc(C)c(NC(=O)CN2CCN(Cc3ccccc3C)S2(=O)=O)c(C)c1,i
CCC(C(=O)Nc1ccc(Nc2nc(C)cc(Nc3ccc(C)cc3)n2)cc1)c1ccccc1 (configuration not stated),i
Cc1ccc(NC(=O)C2CCN(S(=O)(=O)c3cc4c(cc3C)NC(=O)CO4)CC2)nc1,+
Cc1cccc(NC(=O)CN2C(=O)CC(c3ccccc3)=Nc3ccccc32)c1C,i
O=C(CCC(=O)N1CCc2cc(S(=O)(=O)NCCN3CCCCCC3)ccc21)N1CCOCC1,i
COc1ccccc1NC(=O)CN1CCN(Cc2ccccc2Cl)S1(=O)=O,i
COc1cccc(Nc2cc(-n3nc(C)cc3C)ncn2)c1,i
Cc1ccc(CN2CCCN(CC(=O)Nc3ccc(C)c(F)c3)S2(=O)=O)cc1,i
CCN1C(SCC(=O)Nc2cc(Cl)c(OC)cc2OC)=NS(=O)(=O)c2ccccc21,i
O=C(NCc1ccccn1)c1nc[nH]c1C(=O)NCc1ccccc1,+
Cc1ccc(CNC(=O)c2[nH]cnc2C(=O)NCCC(C)C)o1,i
CCN1C(SCC(=O)Nc2c(C)cc(C)cc2C)=NS(=O)(=O)c2ccccc21,+
Cc1ccc2c(C(=O)N(C)Cc3cnccn3)cc(C)nc2c1,i
Cn1c(=O)n(CC(=O)Nc2ccccc2Cl)c(=O)c2cnc(-c3ccccc3)nc21,i
CS(=O)(=O)c1ccc(C(=O)NC2CC(=O)N(CCc3ccccc3)C2)cc1 (configuration not stated),i
O=c1c2c(nc3nc(CNc4cccc(Cl)c4)[nH]n13)CCC2,+
Cc1occc1C(=O)Nc1ccc(C(=O)NC(C)Cc2ccncc2)cc1 (configuration not stated),i
Cc1cccn2c(CC(=O)NCCc3csc(-c4ccncc4)n3)cnc12,i
CCOc1ccccc1NCc1cc(=O)n2[nH]c(NCc3ccccc3)nc2n1,i
CCCc1nnc2sc(Cc3ccc4nc(C)[nH]c4c3)nn12,i
